# Measured values from PubChem BioAssay.
# Tested on: Inhibin beta A chain (activin A)
# Assay: small molecules binding activin A – biochemical, small-molecule microarray, 635 nm fluorescence scan, primary screen (AID 1107);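 note: mouse activin A protein probed at 4.33 µg/mL on printed slides; score merges bound-protein fluorescence near 667 nm with spot signal-to-noise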
# Conditions: INHBA, higher = more signal
row,SMILES,composite z-score
1,COc1ccc([Si](C)(C)[C@@H]2[C@@H](CCO)O[C@]3(C(=O)N(Cc4ccc(N5C(=O)c6ccccc6Oc6ccccc65)cc4)c4ccccc43)[C@H]2C)cc1,-0.557
2,O=C1O[C@@H](c2ccccc2)[C@@H](c2ccccc2)N2[C@@H](c3ccc(O)cc3)[C@]3(C(=O)Nc4ccc(C#CC5(O)CCCCCC5)cc43)[C@@H](C(=O)N3CCN(c4ncccn4)CC3)[C@H]12,-0.293
3,COCCCNC(=O)[C@@]1(C)c2ccccc2C(=O)N(c2ccc(C)cn2)[C@H]1c1ccc(CO)cc1,0.534
4,COc1ccc([Si](C)(C)[C@H]2[C@H](CCO)O[C@@]3(C(=O)N(Cc4cccc(N5CCOC5=O)c4)c4ccccc43)[C@@H]2C)cc1,-0.419
5,O=C(N1CCOCC1)[C@@]1(CCS(=O)(=O)c2ccccc2)COC(c2ccc(OCCCO)cc2)=N1,-0.704
6,COCCOC(=O)N1C(=O)[C@@]2(c3cc(C#Cc4ccc(OC)cc4)ccc31)[C@H](C(N)=O)[C@H]1C(=O)O[C@H](c3ccccc3)[C@H](c3ccccc3)N1[C@@H]2c1ccc(OCCO)cc1,0.343
7,C=C[C@H](C)[C@H](OC(=O)Nc1ccc(SC)cc1)c1ccc(O)c2ccccc12,0.289
8,C=C(CCCC)/C(=C/C[C@H](OC(=O)c1ccncc1)c1ccc(CO)o1)c1cc(C(=O)OC)ccc1OC,0.554
9,CN1C(=O)C2C=CC(C(O)c3cccc4ccccc34)N(NC(=O)OC(C)(C)C)C2C1=O (stereo unspecified),0.844
10,COc1cc2c(cc1OC)CN(C(=O)[C@@H]1[C@H]3C(=O)O[C@H](c4ccccc4)[C@H](c4ccccc4)N3[C@H](c3ccc(OCCO)cc3)[C@@]13C(=O)Nc1ccc(C#CCCO)cc13)CC2,0.638
11,NCCCCCCNC(=O)[C@H]1C[C@H]2C(=O)N3CCC[C@H]3C(=O)N2[C@H]1c1ccc(O)cc1,0.977
12,C[C@H]1NC(=O)C([C@@H](C)OCc2ccccc2)NC(=O)[C@@]23C(=O)N[C@@H](Cc4ccccc4)C2[C@H](C)[C@@]2(C)O[C@H]2C3/C=C/CC/C=C/CNC1=O (stereo partly specified),1.42
13,O=C1O[C@@H](c2ccccc2)[C@@H](c2ccccc2)N2[C@@H](c3ccc(O)cc3)[C@]3(C(=O)Nc4ccc(C#CC5=CCCCC5)cc43)[C@@H](C(=O)Nc3nc4ccccc4s3)[C@H]12,1.07
14,CC(C)(C)N1CC=CC23O[C@@H]4C=CCCOC(=O)C4[C@H]2C(=O)N(CCCO)[C@@H]3C1=O (stereo partly specified),1.38
15,CN(C)CCCCNC(=O)[C@H]1C[C@H]2C(=O)N[C@@H](CCCC[N+](C)(C)C)C(=O)N2[C@H]1c1cccc(OCCO)c1,0.877
16,CCCCC(CC)C(O)C1C=CC2C(=O)NC(=O)C2N1Nc1ccccn1 (stereo unspecified),1.33
17,C[N+](C)(C)CCCCCCNC(=O)[C@@H]1C[C@@H]2C(=O)NCC(=O)N2[C@@H]1c1cccc(OCCO)c1,0.728
18,CCCCC=C[C@@H](NC(=O)CCc1ccccc1)c1ccccc1,0.724
19,C[N+](C)(C)CCCCCCNC(=O)[C@H]1C[C@H]2C(=O)N3CCC[C@H]3C(=O)N2[C@H]1c1cccc(OCCO)c1,0.959
20,COc1cccc(C)c1NC(=O)O[C@H]1[C@H](OC(=O)Nc2ccccc2)[C@H](OC(=O)Nc2ccccc2)[C@@H](OC)O[C@@H]1CO,0.179
21,CC(C)NC(=O)[C@@]1(Cc2ccccc2I)c2ccccc2C(=O)N(Cc2ccccc2C(F)(F)F)[C@H]1c1ccc(CO)cc1,0.299
22,COCCCNC(=O)[C@@]1(Cc2ccccc2CN=[N+]=[N-])N=C(c2ccc(OCCCO)cc2)O[C@H]1c1ccccc1N=[N+]=[N-],0.542
23,C=C(C)[C@@H]1CC=C(C(O)C2C=CC3C(=O)N(C4CCCCC4)C(=O)C3N2Nc2ccc(OC)cc2)CC1 (stereo partly specified),0.918
24,C=CCC(OC(C)=O)[C@@H]1[C@@H](N(Cc2ccc(-c3ccccc3)cc2)C(=O)Cc2ccc(OC)cc2)c2cc(OCCCO)ccc2N1C(=O)c1ccc(-c2ccccc2)cc1 (stereo partly specified),1.22
25,CC(C)=CCCC(C)=CC(O)C1C=CC2C(=O)N(c3ccccc3)C(=O)C2N1Nc1ccc([N+](=O)[O-])cc1 (stereo unspecified),0.387

# Tested on: Human papillomavirus type 1a protein E7 (residues 44-93)
# Assay: small molecules binding HPV E7 44-93 – biochemical, small-molecule microarray, residues 44-93, 635 nm fluorescence, primary screen (AID 1108);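 note: E7 fragment applied at 1 µg/mL in TBST for 1 h at 4 C; score combines spot fluorescence with its signal to noise ratio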
# Conditions: fluorescence 635 nm, higher = more signal
row,SMILES,composite z-score
1,COC(=O)[C@H]1N=C(c2ccc(OCCCO)cc2)O[C@H]1c1ccccc1CN=[N+]=[N-],1.05
2,C[N+](C)(C)CCCCNC(=O)[C@H]1C[C@H]2C(=O)NCC(=O)N2[C@H]1c1ccc(O)cc1,0.0571
3,CN(C)CCCCCCNC(=O)[C@@H]1C[C@@H]2C(=O)NCC(=O)N2[C@@H]1c1ccc(O)cc1,1.33
4,COc1ccc(C#Cc2ccc3c(c2)[C@]2(C(=O)N3)[C@H](c3ccc(OCCO)cc3)N3[C@H](c4ccccc4)[C@H](c4ccccc4)OC(=O)[C@H]3[C@@H]2C(=O)N2CCN(c3ncccn3)CC2)cc1,1.25
5,[N-]=[N+]=NCc1ccccc1[C@H]1OC(c2ccc(OCCCO)cc2)=N[C@@]1(Cc1ccccc1)C(N)=O,1.44
6,C#CCOC(=O)N[C@H](C=CCCCC)c1ccccc1,-0.0543
7,COc1cccc(C[C@H]2C[C@@H](CO[Si](C(C)C)(C(C)C)C(C)C)N3C(=O)[C@]4(C(C)=O)O[C@]23[C@H]2C(=O)N(C)C(=O)[C@H]24)c1,1.01
8,C=C(COC)/C(=C/C[C@@H](OC(=O)c1ccncc1)c1cccc(OCCO)c1)c1cc(C(=O)OC)ccc1OC,0.755
9,C[N+](C)(C)CCCC[C@@H]1NC(=O)[C@@H]2C[C@H](C(=O)NCCCCCNC(=O)CS)[C@H](c3cccc(OCCO)c3)N2C1=O,0.911
10,CCCCCCCCCCC(O)C1C=CC2C(=O)NC(=O)C2N1Nc1ccccn1 (stereo unspecified),1.08
11,CCOC(=O)C[C@H]1[C@H](OC(=O)c2ccc(C(=O)c3ccccc3)cc2)[C@@H](NC(=O)C2CCCCC2)c2cc(OCCCO)ccc2N1C(=O)Cc1ccc(OC)cc1,0.773
12,COc1ccc([Si](C)(C)[C@@H]2[C@@H](CCO)O[C@]3(C(=O)N(Cc4ccc(N5C(=O)c6ccccc6Oc6ccccc65)cc4)c4ccccc43)[C@H]2C)cc1,-0.0261
13,O=C1O[C@@H](c2ccccc2)[C@@H](c2ccccc2)N2[C@@H](c3ccc(O)cc3)[C@]3(C(=O)Nc4ccc(C#CC5(O)CCCCCC5)cc43)[C@@H](C(=O)N3CCN(c4ncccn4)CC3)[C@H]12,1.4
14,COCCCNC(=O)[C@@]1(C)c2ccccc2C(=O)N(c2ccc(C)cn2)[C@H]1c1ccc(CO)cc1,-0.588
15,COc1ccc([Si](C)(C)[C@H]2[C@H](CCO)O[C@@]3(C(=O)N(Cc4cccc(N5CCOC5=O)c4)c4ccccc43)[C@@H]2C)cc1,1.1
16,O=C(N1CCOCC1)[C@@]1(CCS(=O)(=O)c2ccccc2)COC(c2ccc(OCCCO)cc2)=N1,0.901
17,COCCOC(=O)N1C(=O)[C@@]2(c3cc(C#Cc4ccc(OC)cc4)ccc31)[C@H](C(N)=O)[C@H]1C(=O)O[C@H](c3ccccc3)[C@H](c3ccccc3)N1[C@@H]2c1ccc(OCCO)cc1,1.42
18,C=C[C@H](C)[C@H](OC(=O)Nc1ccc(SC)cc1)c1ccc(O)c2ccccc12,-1.97

row,SMILES,composite z-score
1,C=C(CCCC)/C(=C/C[C@H](OC(=O)c1ccncc1)c1ccc(CO)o1)c1cc(C(=O)OC)ccc1OC,-0.0541
2,CN1C(=O)C2C=CC(C(O)c3cccc4ccccc34)N(NC(=O)OC(C)(C)C)C2C1=O (stereo unspecified),1.28
3,COc1cc2c(cc1OC)CN(C(=O)[C@@H]1[C@H]3C(=O)O[C@H](c4ccccc4)[C@H](c4ccccc4)N3[C@H](c3ccc(OCCO)cc3)[C@@]13C(=O)Nc1ccc(C#CCCO)cc13)CC2,1.44
4,NCCCCCCNC(=O)[C@H]1C[C@H]2C(=O)N3CCC[C@H]3C(=O)N2[C@H]1c1ccc(O)cc1,-0.0863
5,C[C@H]1NC(=O)C([C@@H](C)OCc2ccccc2)NC(=O)[C@@]23C(=O)N[C@@H](Cc4ccccc4)C2[C@H](C)[C@@]2(C)O[C@H]2C3/C=C/CC/C=C/CNC1=O (stereo partly specified),-0.165
6,O=C1O[C@@H](c2ccccc2)[C@@H](c2ccccc2)N2[C@@H](c3ccc(O)cc3)[C@]3(C(=O)Nc4ccc(C#CC5=CCCCC5)cc43)[C@@H](C(=O)Nc3nc4ccccc4s3)[C@H]12,1.4
7,CC(C)(C)N1CC=CC23O[C@@H]4C=CCCOC(=O)C4[C@H]2C(=O)N(CCCO)[C@@H]3C1=O (stereo partly specified),-0.371
8,CN(C)CCCCNC(=O)[C@H]1C[C@H]2C(=O)N[C@@H](CCCC[N+](C)(C)C)C(=O)N2[C@H]1c1cccc(OCCO)c1,1.37
9,CCCCC(CC)C(O)C1C=CC2C(=O)NC(=O)C2N1Nc1ccccn1 (stereo unspecified),1.46
10,C[N+](C)(C)CCCCCCNC(=O)[C@@H]1C[C@@H]2C(=O)NCC(=O)N2[C@@H]1c1cccc(OCCO)c1,0.891
11,CCCCC=C[C@@H](NC(=O)CCc1ccccc1)c1ccccc1,1.38
12,C[N+](C)(C)CCCCCCNC(=O)[C@H]1C[C@H]2C(=O)N3CCC[C@H]3C(=O)N2[C@H]1c1cccc(OCCO)c1,0.809
13,COc1cccc(C)c1NC(=O)O[C@H]1[C@H](OC(=O)Nc2ccccc2)[C@H](OC(=O)Nc2ccccc2)[C@@H](OC)O[C@@H]1CO,1.3
14,CC(C)NC(=O)[C@@]1(Cc2ccccc2I)c2ccccc2C(=O)N(Cc2ccccc2C(F)(F)F)[C@H]1c1ccc(CO)cc1,-0.358
15,COCCCNC(=O)[C@@]1(Cc2ccccc2CN=[N+]=[N-])N=C(c2ccc(OCCCO)cc2)O[C@H]1c1ccccc1N=[N+]=[N-],-0.0639
16,C=C(C)[C@@H]1CC=C(C(O)C2C=CC3C(=O)N(C4CCCCC4)C(=O)C3N2Nc2ccc(OC)cc2)CC1 (stereo partly specified),1.39
17,C=CCC(OC(C)=O)[C@@H]1[C@@H](N(Cc2ccc(-c3ccccc3)cc2)C(=O)Cc2ccc(OC)cc2)c2cc(OCCCO)ccc2N1C(=O)c1ccc(-c2ccccc2)cc1 (stereo partly specified),-0.354
18,CC(C)=CCCC(C)=CC(O)C1C=CC2C(=O)N(c3ccccc3)C(=O)C2N1Nc1ccc([N+](=O)[O-])cc1 (stereo unspecified),1.42
